Screening results (PubChem BioAssay)
Rows were chosen to be rich in hits. Some 4.3% of all compounds tested hit in one or more screens of this group.
Anthrax LF inh2 = Bacillus anthracis LF protease inhibitors, primary screen, biochemical, multiplex microsphere, MLPCN library. Lethal factor (Bacillus anthracis), P15917. multiplex microsphere protease cleavage assay. inhibition, % at 10 µM. hit rate 0.12% among 360,000. AID 588501, 2011; also: plate controls were buffer without enzyme for full effect and enzyme alone for no effect
PfHsp40 rescue = rescue of yeast from PfHsp40 toxicity, primary screen, S. cerevisiae, ATP luminescence; S. cerevisiae expressing PfHsp40, growth rescue; AID 504582, 2011; hit rate 0.68% among 340,000; growth rescue, % at 12.5 µM; in the data active = growth rescue above about 28%, passing the limit was not always enough; inconclusive = no clear call, values can overlap the other calls;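 also: yeast W303a lacking pdr1 and pdr3 grown in galactose medium; growth measured after three days at 30 °C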
Autofluor counter = counter-screen for toxin protease inhibitors: compound fluorescence; compound autofluorescence counterscreen, microsphere flow cytometry; stronger effect = higher value; AID 624483; fluorescence intensity (concentration not given with the values); hit rate 3.1% among 360,000; in the data active = fluorescence intensity above about 16000; inconclusive = no clear call, values can overlap the other calls
MazEF act = activators of E. coli MazEF toxin-antitoxin RNase, primary screen, biochemical, fluorescence, uHTS; Endoribonuclease toxin MazF (Escherichia coli (strain K12)), P0AE70; FAM/BHQ RNA-DNA oligo cleavage fluorescence, 5 h; activation, % at 20 µM; hit rate 0.32% among 350,000; in the data active = activation above about 50%
BoNT-F LC inh = BoNT/F light chain protease inhibitors, primary screen, biochemical, flow cytometry, MLPCN library; Botulinum neurotoxin type F light chain protease (Clostridium botulinum); Multiplex microsphere protease cleavage assay; inhibition, % at 10 µM; hit rate 0.22% among 360,000; AID 588497, 2011; in the data active = inhibition above about 35%, passing the limit was not always enough; inconclusive = no clear call, values can overlap the other calls; also: plate controls were buffer without enzyme for full effect and enzyme alone for no effect
BoNT-A LC inh2 = BoNT/A light chain protease inhibitors, primary screen, biochemical, flow cytometry, MLPCN library; hit rate 0.17% among 360,000; Botulinum neurotoxin type A light chain protease (Clostridium botulinum A str. ATCC 3502); multiplex microsphere protease substrate cleavage; inhibition, % at 10 µM; AID 588499, 2011; also: plate controls were buffer without enzyme for full effect and enzyme alone for no effect
The depositor's hits bear a star; ? = inconclusive; . = no result shown; + = active, no number. Rule as the data show it, unless noted: active = inhibition above about 30%; inconclusive = no clear call, values can overlap the other calls; inactive = below that.

SMILES	Anthrax LF inh2	PfHsp40 rescue	Autofluor counter	MazEF act	BoNT-F LC inh	BoNT-A LC inh2
Oc1ccc(Cl)cc1Cc1cc(Cl)ccc1O	-2.1	234.1*	4306	-4.7	-11.7	-0.4
COc1ccccc1NS(=O)(=O)c1ccc(C)c(NC(=O)C2CCCO2)c1 (stereo unspecified)	-2.2	-0.3	7764	-6.0	-1.2	-0.3
CCOCC(=O)Nc1ccc(S(=O)(=O)N2CCC(c3nc4ccccc4[nH]3)CC2)cc1	.	-0.9	.	1.0	.	.
COc1ccc(C(=O)NCC(=O)N2CCCCC2)cc1OC	-1.3	-0.3	3383	1.1	0.7	-0.1
N#CC(C#N)=C1C=C2C=C(N3CCCCC3)CCC2CC1 (stereo unspecified)	.	.	.	+	.	.
Cc1ccc(Cl)cc1N1CCN(S(=O)(=O)c2ccc3c(c2)NC(=O)C(C)C(=O)N3)CC1 (stereo unspecified)	-4.3	-0.1	4546	-5.4	-8.7	-0.5
N=c1n(CC(=O)c2cccs2)c2ccccc2n1Cc1ccccc1	4.9	0.4	4692	12.0	?	-3.6
Cc1cccc(NS(=O)(=O)c2cccc(C(=O)N3CCN(C/C=C/c4ccccc4)CC3)c2)c1	0.6	-0.3	3715	2.0	3.5	0.1
CCc1c(C)nc2ncnn2c1Nc1ccc(C)cc1	-2.5	0.8	3741	5.7	-38.5	-2.4
C=CCn1c(SCc2csc(C)n2)nc2sc3c(c2c1=O)CCCCC3	-5.5	2.5	21298*	-1.0	3.2	2.0
C/C(N)=C(/C#N)C(=O)CSc1cc(Cl)ccc1Cl	-3.7	-0.8	2072	-0.5	-3.4	0.1
CCOC(=O)C1CCCN(C(=O)c2ccc(OCC)cc2)C1 (stereo unspecified)	1.1	-2.4	24552*	8.1	-2.4	-0.9
CC1(C)Cc2nc3n[nH]c(N)c3cc2CO1	-2.4	-0.6	24639*	-11.9	-3.9	-3.4
CCSc1ccccc1C(=O)NCc1ccc(S(N)(=O)=O)cc1	-0.3	-1.7	23721*	-2.4	-2.3	-0.6
CC(=NNC(=S)N1CCC1)c1ccccn1	3.7	34.3*	3172	10.1	6.3	0.6
Cc1ccc(C(=O)Nc2c(C)n(C)n(-c3ccccc3)c2=O)cc1S(=O)(=O)N1CCOCC1	0.2	-0.9	2306	0.5	3.5	0.7
Cc1ccc2c(c1)c1c(n2CCc2ccc(C)nc2)CCN(C)C1	-7.2	2.1	2905	-24.8	-3.9	-0.7
Cc1occc1-c1n[nH]c(=S)n1CC(C)C	-1.5	-0.5	23617*	-6.3	-1.6	-2.7
O=S(=O)(c1cccc2cccnc12)N1CCOCC1	2.2	-1.6	23370*	10.1	-1.0	0.2
Cc1csc2nc(O)c(C(=O)NC3CCCCCC3)c(=O)n12	-15.5	-0.6	18119*	3.3	-81.4	-49.3
Cc1cc(F)ccc1S(=O)(=O)Nc1ccc(C(=O)N2CCCCCC2)cc1	-0.1	0.1	4003	19.3	-6.5	-0.1
CCCN1CCC(=NNc2ccc(C(=O)O)cc2)CC1	1.9	-2.2	4094	-1.0	0.3	0.3
O=C(CN1CCN(CCN2C(=O)c3cccc4cccc(c34)C2=O)CC1)c1ccc(F)cc1	6.0	-1.0	22837*	13.1	0.9	4.7
COc1ccc(S(=O)(=O)N2CCCCC2)cc1NC(=O)CCCOc1ccc(C)cc1	-16.2	-0.4	3793	-7.5	-7.0	-0.1
CC(O)CNCCNCc1cccs1 (stereo unspecified)	-2.5	0.0	4103	11.1	-2.8	-0.4
SMILES	Anthrax LF inh2	PfHsp40 rescue	Autofluor counter	MazEF act	BoNT-F LC inh	BoNT-A LC inh2
CCCn1c(SCC(=O)Nc2cccc(C)n2)nc2c1c(=O)n(C)c(=O)n2C	-9.1	-1.1	4659	-2.2	-2.1	0.0
CCOc1cc(C(=O)Nc2cc(C)ccn2)cc(OCC)c1OCC	-7.9	1.3	9836	5.5	-2.4	-0.5
COc1ccc(CNC(=O)Nc2ccccc2)cc1	-1.1	-0.1	4598	2.9	-6.2	-0.7
C=CCOC(=O)C1=C(C)NC(=S)NC1/C=C/c1ccccc1 (stereo unspecified)	0.2	-0.2	18190*	-0.9	-9.8	-4.6
Cc1nc2nc(C)c(CCC(=O)N3CCN(c4ccccn4)CC3)c(C)n2n1	-5.3	1.2	23157*	-3.2	-3.4	-1.2
COc1ccc2nc3n(c(=O)c2c1)-c1ncccc1C(=O)NC3CC(C)C (stereo unspecified)	-5.4	.	3825	8.3	-3.3	-0.2
CCCCCC(=O)N/N=C(\C)c1ccccn1	-3.0	-0.9	10849	-9.3	-6.8	-1.9
CS(=O)(=O)N(Cc1ccc(Cl)cc1)c1ccc(C(=O)Nc2cccnc2)cc1	5.8	0.8	10050	-2.7	5.7	0.2
CC1O[C@@H](O[C@H](C)CC[C@@H](C)O)C(O)C[C@H]1O (stereo partly specified)	-1.8	-1.6	4247	2.3	0.0	-0.4
COc1ccc(C(=O)c2sc(Nc3ccccc3)c(C(=O)Nc3ccc(OC)c(OC)c3)c2N)cc1	-2.9	3.0	2846	-12.6	1.5	0.5
O=C(c1cccc(S(=O)(=O)N2CCOCC2)c1)N1CCCCCC1	1.7	0.1	23147*	-4.0	-2.1	-1.5
COc1ccc(C(=O)O)cc1S(=O)(=O)Nc1ccc2cn[nH]c2c1	-1.6	-0.3	3473	-13.7	2.7	0.3
CN(C)c1ccc(N/C=C/C(=O)c2ccc(F)cc2)cc1	-1.9	-1.0	20250*	105.0*	6.7	?
O=C(O)c1cc(Nc2nc(N3CCOCC3)nc(N3CCOCC3)n2)ccc1Cl	-1.9	-0.3	5301	-3.2	-7.7	0.1
Cc1ccc2nsnc2c1S(=O)(=O)Nc1ccccc1C(=O)O	-0.6	-0.4	4856	4.2	?	-9.8
Cc1ccc(C)c(N2CCN(C(=O)c3ccc(CS(=O)(=O)c4ccccc4C)o3)CC2)c1	2.8	3.4	9264	-0.7	4.3	-0.4
Cc1ccc(NC(=O)Cn2cccc2)c(Br)c1	-2.0	22.3	23334*	8.6	-2.3	-0.9
O=S(=O)(c1ccccc1)c1nc(-c2ccco2)oc1NCCN1CCOCC1	-2.1	0.2	23098*	-2.0	-1.7	-2.3
Cc1ccc(CSc2ncnc3c2cnn3Cc2ccccc2)cc1C	-4.6	1.0	21383*	-12.5	5.3	2.8
